SARS PLP yeast: qHTS of Yeast-based Assay for SARS-CoV PLP; S. cerevisiae expressing SARS-CoV PLpro, growth rescue; Potency, µM (series often up to 32.9 µM), without a hit: at the highest dose activity, positive = growth rescue, actives largely listed as activators; 0.19% of 330,000 active; AID 485353, 2010; also: potency is read from the fitted curve at half-maximal effect; 0% is about no effect; nearly all actives have a fitted effect of over 55% in size
RE007 growth inh: qHTS Assay for Inhibitors of the HIV-1 protein Vpr. S. pombe RE007 Vpr strain, BacTiter-Glo ATP luminescence, 24 h. 0.21% of 360,000 active. Potency, µM (highest dose often 92.2 µM), for the others: at the top dose activity change, negative = less growth, hits mostly inhibitors; active = well fitted falling curve with a large enough effect; inconclusive = small, poorly fitted or top-dose-only effect; inactive = no such curve, though single readings can be large or run the other way; also: potency is read from the fitted curve at half-maximal effect; % is scaled to controls: 0 for no effect and ±100 for the full control effect; nearly all actives have a fitted effect of over 50% in size
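Fission yeast strain RE007, carrying one chromosomally integrated HIV-1 vpr copy, was seeded at OD 0.01 in PMG+AL medium with 23 nL pinned compound. After 24 h at 30 °C and 99% humidity, viability was read by BacTiter-Glo luminescence.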
NS1 function inh: qHTS Assay for Inhibitors of Influenza NS1 Protein Function | Potency, µM (series often up to 46.1 µM), for inactives: top-dose activity, positive = more growth | 0.4% of 270,000 active; also: potency is read from the fitted curve at half-maximal effect; actives are rising curves; nearly all actives have a fitted effect of over 50% in size
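In this qHTS, NS1 from influenza A is expressed in budding yeast, where it slows growth. Cells are switched from glucose to 2% galactose medium (pH 6.0, -URA), treated with compound, and growth recovery is read at OD600.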
Pf growth 96h: Primary qHTS for delayed death inhibitors of the malarial parasite plastid, 96 hour incubation; P. falciparum luciferase reporter growth, 96 h; Potency, µM (series often up to 28.7 µM), inactives show top-dose activity change, negative = inhibition, usual class: inhibitors; 6.9% of 320,000 active; active = well fitted inhibition curve with a large enough effect; inconclusive = small, poorly fitted or top-dose-only effect, or another doubt; inactive = no such curve, though single readings can be large or run the other way; also: potency is read from the fitted curve at half-maximal effect; % is scaled to controls: 0 for no effect and ±100 for the full control effect
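P. falciparum expressing integrated firefly luciferase grown in erythrocytes (2% hematocrit, 0.05% parasitemia final) with compounds for 96 hours at 37 C, 5% CO2. Growth inhibition read as loss of luminescence after adding luciferase detection reagent.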
Pf growth 48h: Primary qHTS for delayed death inhibitors of the malarial parasite plastid, 48 hour incubation; 5.9% of 310,000 active; Potency, µM (doses to about 28.7 µM), for inactives: at the top dose activity change, negative = inhibition, most hits filed as inhibitors; P. falciparum luciferase growth in erythrocytes, 48 h; active = well fitted inhibition curve with a large enough effect; inconclusive = small, poorly fitted or top-dose-only effect, or another doubt; inactive = no such curve, though single readings can be large or run the other way; also: potency is read from the fitted curve at half-maximal effect; % is scaled to controls: 0 for no effect and ±100 for the full control effect
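Compounds are pin-transferred into medium, infected erythrocytes (2% hematocrit, 0.1% parasitemia final) are added, and plates sit one parasite generation at 37 C in 5% CO2. Detection reagent is then added and luminescence measured.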
Flu NS1 inh: Assay for Inhibitors of Influenza NS1 Protein Function: Hit Validation. shares compounds with NS1 function inh. influenza NS1 function cell assay, 15-point titration. activity change, negative = inhibition, % at 32.9 µM. 1,400 tested, under 10 active. AID 492980, 2010; also: 0% is about no effect
Flu PR8 replic: Assay for Inhibitors of Influenza NS1 Protein Function: Influenza virus replication assay in MDCK cells infected with virus A/PR/8/34. MDCK infected influenza A/PR/8/34, virus titer TCID50; active compounds read low. 30% of 95 active. virus titer (log TCID50), log10 TCID50 at 5 µM. shares compounds with NS1 function inh; call rule not given here
An asterisk follows results filed as active; ? = inconclusive; . = not tested or not shown; [ ] = another dose, or the depositor's remark. An excerpt weighted towards active compounds, which were near 9.5% of everything screened. Unless noted, calls follow the shape of the full dose curve.

SMILES	SARS PLP yeast	RE007 growth inh	NS1 function inh	Pf growth 96h	Pf growth 48h	Flu NS1 inh	others
COCCNc1ncnc2c1ncn2[C@H]1CN(Cc2ccco2)C[C@@H](CO)O1	.	1.3%	.	.	.	.
COc1ccc(/C=N/NC(=O)c2ccc3ccccc3c2)cc1OS(=O)(=O)c1ccc(NC(C)=O)cc1	3.9%	4.2%	10µM*	?	?	23.9
COCCNC(=O)Cn1c(=O)n(Cc2ccc(C(=O)NCc3ccco3)cc2)c(=O)c2ccccc21	?	7.9%	?	67.3%	-23.4%	2.0
CN(c1ccccc1)S(=O)(=O)c1ccc(NC(=O)c2ccco2)cc1	1.2%	4.9%	.	-17.7%	6.0%[5.75 µM]	.
O=C(CSc1nc2c([nH]c3ccccc32)c(=O)n1-c1ccccc1F)NCC1CCCO1 (stereo not drawn)	2.8%	11.6%	3.1%	?	?	.
Nc1cc(=O)[nH]n1C1CCN(c2ccccc2)CC1	17.5%	21.2%	14.1µM*	-20.9%	1.8%	26.8
CCN(Cc1ccncc1)C(=O)c1ccc(Br)o1	-2.2%	-5.9%	3.5%	3.1%	9.1%	.
CC1=C(C#N)C(c2ccc(O)cc2)C2=C(CCCC2=O)N1 (stereo not drawn)	2.3%	-3.0%	1.9%	25.7%	-0.2%	.
Cc1[nH]n(-c2cccc3ccccc23)c(=O)c1/C=N/c1sc2c(c1C#N)CCC2	6.5%	-11.8%	2.24µM*	?	?	-9.4	Flu PR8 replic=8.5
C=CCNC(=O)O/N=C/c1csc([N+](=O)[O-])c1	-0.2%	-6.3%	-0.7%	?	-7.5%	.
CCCCCCCC(=O)N/N=C/c1ccc([N+](=O)[O-])o1	-48.5%	-8.8%	-30.3%	?	?	.
CCOc1ccc(S(=O)(=O)c2c(C(=O)c3ccc(C)cc3)cnc3cc4c(cc23)OCCO4)cc1	-2.4%	15.0%	14.1µM*	?	?	-13.5
O=C(Nc1ccc(CN2CCOCC2)cc1)c1ccc(Br)o1	2.1%	-8.6%	-1.6%	196.2%	65.6%	.
CCC1(C)Cc2nc(Cl)c(C#N)cc2CO1 (stereo not drawn)	-5.4%	2.4%	1.4%	15.9%	0.9%	.
CCN1CCN(C(=O)C(C)Sc2nc3nc(C)cc(C)n3n2)CC1 (stereo not drawn)	0.2%	6.4%	.	.	.	.
O=C(NCCc1ccccc1)C1CCCN(S(=O)(=O)c2cnc[nH]2)C1 (stereo not drawn)	1.5%	8.5%	-3.7%	39.6%	.	.
O=C(CSc1nnnn1Cc1ccccc1)c1ccc(F)cc1	-0.2%	7.1%	7.94µM*	45.4%	12.0%	24.6
CC(/C=C/c1ccc(N(C)C)cc1)=N\N=C1\NC(=O)CC(C(=O)Nc2ccccc2)S1 (stereo not drawn)	-0.8%	24.5%	7.94µM*	22.8%	62.3%	-12.8
COc1cccc(NC(=O)Cc2nnc(SCC(=O)c3ccccc3)n2C)c1	-2.3%	-4.6%	7.94µM*	.	-59.5%	-5.1
Cc1ccccc1-n1c(SCC(=O)NCC2CCCO2)nc2c([nH]c3ccccc32)c1=O (stereo not drawn)	-2.9%	-6.8%	-7.0%	-22.1%	?	.
O=C(Nc1ccccc1C(=O)O)c1cccc(NC(=O)c2ccco2)c1	9.3%	14.9%	-0.9%	11.4%	?	.
Cc1cc(C)cc(NC(=O)CSc2nnc(-c3ccccc3C)o2)c1	7.6%	-2.0%	?	-20.1%	77.4%	-13.6
CC(=O)NCC(=O)N(C)C(C(=O)Nc1ccc2c(c1)OCCO2)c1ccc(C)cc1 (stereo not drawn)	-5.8%	-2.8%	.	4.8%	-3.0%	.
COc1ccccc1-n1cc(-c2ccccc2)c2c(=S)nc[nH]c21	12.2%	0.8%	14.1µM*	?	13.1µM*	-20.7
O=C(c1ccccc1)[C@H]1[C@H](c2ccccc2)[C@@]2(N=C(c3ccccc3)OC2=O)C2c3ccccc3C=NN21 (stereo partly drawn)	1.7%	.	2.51µM*	?	-27.7%	-16.8
SMILES	SARS PLP yeast	RE007 growth inh	NS1 function inh	Pf growth 96h	Pf growth 48h	Flu NS1 inh	others
O=c1cc(-c2cc3ccccc3o2)c2cc(O)ccc2o1	-2.5%	-5.6%	-7.6%	?	?	.
CC(C)Oc1ccc(S(=O)(=O)N2CCOCC2)cc1NC(=O)C1CCC1	-2.0%	-11.3%	.	?	-11.4%	.
O=C(c1ccc(F)cc1)C1CCN(C(=S)NCC2CCCO2)CC1 (stereo not drawn)	-1.4%	-9.0%	-1.0%	?	3.9%	.
CCOC(=O)N1CCN(S(=O)(=O)N2CCCC(C(=O)NCCCN3CC(C)CC(C)C3)C2)CC1 (stereo not drawn)	7.8%	-5.4%	?	-16.9%	5.6%	-3.9	Flu PR8 replic=6*
CCc1ccc2oc(-c3cc(N)cc(C)c3O)nc2c1	-1.0%	-12.7%	14.1µM*	28.9%	192.6%	18.5
NC(=O)C1CCN(C(=O)C23CC4CC(CC(C4)C2)C3)CC1	1.4%	0.8%	?	?	41.4%	-8.6
C[C@@H]1CN([C@H](C)CO)C(=O)c2cc(Br)cnc2O[C@@H]1CN(C)Cc1ccc(-c2ccccc2)cc1	.	-22.5%	.	.	.	.
Cc1cc(Nc2ccccc2)nc(-c2ccccc2O)n1	-8.0%	?	-88.6%	.	29.2%	.
Cc1c(Nc2nc3ccccc3nc2NS(=O)(=O)c2cccc(Cl)c2)c(=O)n(-c2ccccc2)n1C	18.0%	-1.6%	8.91µM*	3.7%	15.1%	12.5
Cc1ccc(-c2ccc(=O)n(CC(=O)NCCC(C)C)n2)cc1	-3.8%	-6.0%	-1.9%	27.4%	5.3%	.
CCC1Cc2[nH]c(=S)[nH]c(=O)c2C(c2ccc(F)cc2)O1 (stereo not drawn)	.	8.0%	.	.	.	.
CC1(C)SC(=S)N(NC(=O)Nc2ccccc2)C1N(O)C(=O)Nc1cccc2ccccc12 (stereo not drawn)	4.0%	-5.0%	22.4µM*	?	?	9.4
Cc1ccc(OCC(=O)N2CCN(S(C)(=O)=O)CC2)cc1	1.1%	1.8%	0.8%	0.0%	?	.
CN(C)/C=C1\SC(=S)N(c2ccc(Br)cc2)C1=O	-3.8%	-3.4%	?	75.2%	2.33µM*	-9.5
CCOC(=O)c1cc(OC(=O)c2cccnc2)n(-c2ccccc2)n1	9.6%	.	2µM*	30.9%	-20.0%	?
O=C(NCc1ccccn1)c1ccc(Cl)s1	0.7%	-5.0%	-2.3%	9.9%	.	.
CC(=O)Nc1nc(C)c(-c2csc(Nc3ccc(O)cc3)n2)s1	2.9%	9.5%	3.16µM*	?	2.62µM*	17.6

Source: PubChem (National Center for Advancing Translational Sciences (NCATS))
